Rows were chosen to be rich in hits. Some 2.5% of all compounds tested hit in one or more screens of this group.
STAT3 binder: STAT3 binders, primary screen, biochemical, small molecule microarray, single point, set 2. His-STAT3 binding, anti-His fluorescence. actives 0.2% (n = 17,000). Signal transducer and activator of transcription 3 (Homo sapiens), P40763. AID 624138, 2012. calls only;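 active = compounds whose four printed spots each show fluorescence over background unusually high for their array block, chance value under 7%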
Myc binder: binders of human c-Myc, primary screen, biochemical, small molecule microarray, anti-His fluorescence; AID 624141, 2012; actives 1.5% (n = 17,000); calls only; His-c-Myc binding;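 active = spot fluorescence over background with P-value below 7% in all four replicate spots, showing protein binding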;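 also: score is binary with 100 for all four spots passing and 0 otherwise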
NFkB binder: binders of NF-kB p50 subunit, primary screen, biochemical, small molecule microarray, anti-His fluorescence. Nuclear factor NF-kappa-B p105 subunit (Homo sapiens), P19838. anti-His fluorescence binding. calls only. actives 1.3% (n = 17,000). AID 624139, 2012;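 active = spot fluorescence over background significantly raised, with a chance value under 7% in all four replicate spots of the compound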;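 also: probe protein is his-tagged human p50 processed subunit at 1 µg/ml; raw spot fluorescence signals with no normalization applied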
mut p53 SMM: binders of human mutant p53, primary screen, biochemical, small molecule microarray, anti-GST fluorescence; mutant tumor protein p53 (GST-tagged), Homo sapiens; small molecule microarray binding; calls only; actives 0.4% (n = 17,000); AID 624136, 2012;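 active = compounds whose four printed spots each glow above background more than chance allows, each with a p-value under 7%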
Starred values were filed as active, the others as inactive; i = inactive; + = active, no number.

SMILES	STAT3 binder	Myc binder	NFkB binder	mut p53 SMM
CC(=O)O[C@@H](c1nc2ccccc2c(=O)n1[C@@H]1C[C@@]2(OC1=O)c1ccccc1N1C(=O)[C@H](C)N(O)[C@@H]12)C(C)C	i	i	i	i
Cc1cc(SCc2sc(-c3ccc(C(F)(F)F)c(F)c3)nc2C)ccc1OCC(=O)O	i	+	i	i
C=C1[C@@H](C)[C@H]2[C@H](Cc3ccccc3)NC(=O)[C@]23[C@H](OC(C)=O)C=C[C@](C)(O)C(=O)[C@@H](C)C/C=C/[C@H]3[C@@H]1O	i	i	i	i
CC(CO)NC(=O)C1C=C2c3cccc4[nH]cc(c34)CC2N(C)C1 (configuration not stated)	i	+	i	i
